The campaign covered roughly 69,000 compounds. About 8,600 (12%) showed an effect of 50% or more. The entries come from a sample that favours strong results as a whole.
system: Plasmodium berghei; experiment: Screen against P. berghei liver stage (PbLuc), transformed with Luciferase, at 10uM; type: functional, HepG2; settings: tested at 10 uM

SMILES	INHIBITION
CCN(CC)C(=O)Cn1ccc2cc(NC(=O)C3CC3)ccc21	52.7%
CC(c1cccc(-c2nccn2CCc2cn[nH]c2)c1)N(C)C (stereo not drawn)	85.9%
Cc1nn(C)c(C)c1C1CCCN1C(=O)c1nccnc1N (stereo not drawn)	12.7%
CC(C)NC(=O)N1CCC2(CC1)Cc1ccccc1CN(C)C2=O	-6.25%
CN(Cc1ccco1)C[C@H]1OC[C@@H]2CCN(Cc3cccs3)C[C@@H]21	25.4%
Cc1ccc(CC(=O)N2CC[C@@H]3NC(=O)CC[C@@H]32)cc1	58.5%
Cc1ccc(-c2noc(C(C)(C)NS(C)(=O)=O)n2)cc1F	15.4%
CC(C)CS(=O)(=O)N1C[C@@H]2C[C@H](C(=O)N3CCOCC3)[C@H](C1)O2	83.2%
CCC(C)(C)n1nnnc1C(c1cccs1)N1CCc2ccccc2C1 (stereo not drawn)	51.4%
COc1cc(-c2nc3c([nH]2)CCCNC3=O)ccc1O	-53%
Cc1ccc(C(=O)N2CC[C@]3(C[C@@H](OCc4ccccn4)CO3)C2)nc1	35.7%
CCc1csc(CNC(=O)C(CC)n2cccn2)n1 (stereo not drawn)	19.8%
Cc1ccc(CN2CC[C@@H](N3CCOCC3)[C@@H]2Cc2cccnc2)o1	12.1%
Nc1nc(CN2CCCCC2Cn2cncn2)nc2ccccc12 (stereo not drawn)	32.9%
CC(Cn1cncn1)NC(=O)NCC(C)(C)Cc1ccccc1 (stereo not drawn)	39.8%
COc1cccc(F)c1C(C)NC(=O)NCc1cnc(C)s1 (stereo not drawn)	-8.66%
Cc1ccc2c(c1)N(C(=O)C1CCCOC1)CCC2 (stereo not drawn)	-27%
O=C(C1CCOCC1)N1CCO[C@H]2[C@@H](OCC3CC3)CC[C@@H]21	-19.8%
O=C1[C@@H]2CCN(Cc3ccoc3)C[C@@H]2OCCN1Cc1cccnc1	12.5%
O=C(CCn1ccc2ccc(Br)cc21)NCc1ccc(C(=O)O)cc1	15.1%
O=C1C[C@@H]2CC[C@H](CN1)N2C(=O)CCc1ccsc1	36.7%
Cn1c(-c2ccc(F)cc2)cn2cc(C(=O)N3CC[C@@H](O)C3)nc2c1=O	40.7%
Cn1ncc2cnn(CC(O)COCc3ccccc3Cl)c2c1=O (stereo not drawn)	-30.1%
Cc1nc2cc(-c3nccn3C)nn2c(N2CCCC(CO)C2)c1C (stereo not drawn)	-15.9%
Cc1ccc(N2CCCC(NCc3cccc4c3OCO4)C2)nn1 (stereo not drawn)	16.8%
Cc1cnc(N2C[C@@H]3CN(Cc4ccco4)CCC[C@]3(C(=O)O)C2)nc1	15.3%
Cc1ccc(S(=O)(=O)Nc2ccc(=O)n(C)c2)c(Br)c1	77%

SMILES	INHIBITION
CS(=O)(=O)N[C@@H]1CN(C(=O)c2cccnc2)[C@@H]2CCCO[C@@H]21	56.7%
O=C([C@H]1C[C@H]2OCC[C@H]2N(C(=O)C2CCOCC2)C1)N1CCCCO1	28.3%
COc1ccc(CNc2n[nH]c(C)n2)cc1	4.03%
Cc1nn(C)c(N2CCOCC2)c1CNC1CCc2ccccc2C1 (stereo not drawn)	35.7%
Cn1cnc2ccc(NC(=O)CC3CCN(S(C)(=O)=O)CC3)cc21	-9.2%
CC(C)NC(=O)[C@H]1C[C@@H]2[C@@H](C1)OCCN2CC1CC1	48.2%
CCc1nc2n(n1)CC(NCc1nc(C)ccc1O)CC2 (stereo not drawn)	-15%
O=C(CCCn1cccn1)N1CCCC(n2cncn2)C1 (stereo not drawn)	12.9%
CC1(C)CC(C(=O)N2CCC3(CCC(=O)N(C4CC4)C3)CC2)CCO1 (stereo not drawn)	53.3%
CN1CCCN(c2nc(C3CC3)ns2)CC1	-31.5%
COc1cc(C(C)NCc2scnc2C)ccc1SC(F)F (stereo not drawn)	75.6%
CN(CC(=O)NCC(F)(F)F)Cc1nc2c(s1)CCCC2	46.7%
Cc1nc(NCCc2ccccc2)cc(C(=O)N2CCOCC2)n1	38.5%
CN(Cc1ccncn1)C(=O)C1(Oc2ccc(Cl)cc2)CCNCC1	53.3%
CN(Cc1ccncc1)C(CO)c1cccc(Br)c1 (stereo not drawn)	4.52%
O=C(C1CC(F)(F)C1)N1C[C@@H]2CN(CC3CCCC3)CCO[C@@H]2C1	20.6%
Cc1ccc(CN2C[C@@H]3COC[C@@H](CC(=O)N4CCOCC4)[C@@H]3C2)s1	-3.52%
Cc1ccc(-c2nnc(CNCCn3cc(C)cn3)o2)cc1	14.4%
CN(C)c1cncc(C2CCN(CC3(O)CCCCC3)CC2)n1	37.6%
CC(C)(CN1C[C@H](Nc2ncccn2)[C@@H](C2CC2)C1)N1CCOCC1	2.15%
Cc1noc(-c2ccc(N3CCN(Cc4ncccc4C)CC3)nc2)n1	17.1%
Cn1cc(-c2cnc(N3CCOCC3)nc2)cc1C(=O)NC1CC1	-1.55%
CCn1ccnc1CN1CCN(CC(O)c2cccc(F)c2)CC1 (stereo not drawn)	-94.9%
CC(C)(C)C(=O)CN1CCc2ccccc2NCCC1=O	15.4%
Cc1nc(CN2CCN(C(=O)CCc3cccnc3)CC2)no1	65.2%
Cc1nc(C2CCCN(C(C)C)C2)sc1Br (stereo not drawn)	11.8%
